High-throughput results deposited in PubChem BioAssay by National Center for Advancing Translational Sciences (NCATS).
Hits are enriched below; roughly 0.69% of the tested compounds scored in any of these assays.
GRP78 ERSR act: inducers of ER stress response in human glioma cells. U87-MG GRP78 promoter luciferase reporter, 16 h. 420,000 tested, 0.02% active. Potency, µM, inactives show top-dose activation, actives largely listed as activators; further: series mostly up to about 76 µM; % of control where 0% means no effect; nearly all actives have a fitted effect of over 35% in size
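Stably transfected U87-MG human glioma cells carrying a GRP78-based luminescent sensor were seeded at 1000 cells/well, pin-dosed with compounds and incubated 16 h. Luciferase reagent was then added, and end-point luminescence was read after 10 min at room temperature.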
Vif-A3F inh: blocks the Vif interaction with APOBEC3F; HeLa A3F-eYFP + Vif (tagged APOBEC3F with the HIV-1 protein that degrades it), YFP fluorescence increase; Potency, µM (series often up to 46.1 µM), for inactives: top-dose activity, negative = active; 390,000 tested, 0.2% active; further: % of control where 0% means no effect; nearly all actives have a fitted effect of over 65% in size
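HeLa cells stably expressing Vif plus C-terminally eYFP-tagged A3F were seeded, incubated overnight at 37 deg C, dosed with compound, incubated overnight again at 37 deg C. Yellow fluorescence (Ex 488/Em 500-530) reported blocked Vif-mediated A3F-eYFP degradation.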
FUS suppressor: suppressors of FUS proteinopathy in yeast; S. cerevisiae FUS-expressing, growth rescue, OD600, 24 h; Potency, µM (highest dose often 76.6 µM), actives largely listed as activators; 390,000 tested, 0.24% active; AID 1347120;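 further: plate controls were DMSO vehicle for no effect and reference control for full effect; nearly all actives have a fitted effect of over 55% in size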
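Compound concentration series was pinned onto galactose-induced FUS-expressing yeast seeded at OD 0.005. Plates sat 24hr at 30C; absorbance at 600 nm gave growth. DMSO served as background control.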
PINK1 expr mod: modulators of PINK1 expression | PINK1 immunofluorescence, high-content cytometry, 24 h | Potency, µM (series often up to 76.6 µM), for the others: at the top dose activation (PINK1 increase), most hits filed as activators | 410,000 tested, 0.2% active | AID 624263; active means well fitted activation curve with a large enough effect; inconclusive means small, poorly fitted or top-dose-only effect; cell line not stated here; further: % of control where 0% means no effect; nearly all actives have a fitted effect of over 65% in size
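Cells are seeded, rested 12 hours, then given compound at five concentrations or DMSO for 24 hours. After fixation, blocking and antibody staining, PINK1 amount and mitochondrial localization are scored; CCCP serves as control.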
Vif-APOBEC3G blk: blocks the Vif interaction with human APOBEC3G | AID 602310 | HeLa A3G-eYFP + Vif (tagged APOBEC3G with the HIV-1 protein that degrades it), YFP fluorescence, overnight | Q9HC16 | Potency, µM (series often up to 46.1 µM), without a hit: top-dose activity, negative = active, most hits filed as inhibitors | 410,000 tested, 0.076% active; further: on the % scale 0 is the no-effect control and ±100 the full control effect; nearly all actives have a fitted effect of over 60% in size
Target sequence (Q9HC16 whole entry, looked up): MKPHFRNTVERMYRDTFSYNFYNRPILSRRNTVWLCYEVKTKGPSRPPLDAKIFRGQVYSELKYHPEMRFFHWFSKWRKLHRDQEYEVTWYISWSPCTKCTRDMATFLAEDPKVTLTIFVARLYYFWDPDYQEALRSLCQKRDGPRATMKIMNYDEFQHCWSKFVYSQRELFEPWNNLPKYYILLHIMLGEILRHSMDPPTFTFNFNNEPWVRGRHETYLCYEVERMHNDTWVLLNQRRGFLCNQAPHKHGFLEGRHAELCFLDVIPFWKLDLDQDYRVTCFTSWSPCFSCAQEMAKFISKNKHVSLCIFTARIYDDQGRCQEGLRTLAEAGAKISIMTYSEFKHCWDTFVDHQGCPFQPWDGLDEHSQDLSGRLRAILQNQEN
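Read-out is eYFP fluorescence (Ex 488/Em 500-530) from Vif-expressing HeLa A3G-eYFP cells; more signal means A3G escaped Vif-mediated degradation. Cells plated overnight, compound pinned in, incubated overnight at 37 deg C.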
Abeta yeast res: restores growth of yeast expressing A-beta42 peptide; yeast expressing A-beta42, growth rescue, OD600, 48 h; response scale: 0% DMSO, 100% iron-clioquinol control; Potency, µM (top dose mostly 46.1 µM), most hits filed as activators; 410,000 tested, 0.063% active; further: nearly all actives have a fitted effect of over 55% in size
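Yeast A-beta toxicity model in growth medium with pinned compounds, 48 h at 30 C; growth read as absorbance at 600 nm. Normalized to FeCl3/clioquinol equimolar mix (positive) and DMSO (negative).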
The depositor's hits bear a star; ! = not confirmed by another sample. Unless noted, the call rests on the fitted dose curve; in most records, active means well fitted curve in the direction sought with a large enough effect; inconclusive means small, poorly fitted or top-dose-only effect, or another doubt; inactive means no such curve, though single readings can be large; an effect the other way counts as inactive or inconclusive. Potency means the concentration at half of the fitted maximal effect.

`CN1c2ccc([N+](=O)[O-])cc2CC2(C(=O)NC(=O)N(c3ccc(Br)cc3)C2=O)C1c1ccccc1` (configuration not stated) gave GRP78 ERSR act -5%, Vif-A3F inh -15%, FUS suppressor 18µM*, PINK1 expr mod 2%, Vif-APOBEC3G blk -4% and Abeta yeast res inactive.
Screening Cc1nn(-c2ccccc2)c2c1C(c1ccc(F)cc1F)C(C#N)=C(N)O2 (configuration not stated) returned GRP78 ERSR act -2%, Vif-A3F inh 0%, FUS suppressor inactive, PINK1 expr mod 11µM*, Vif-APOBEC3G blk 0% and Abeta yeast res inactive.
Screening [Hg+][c]1ccccc1 returned GRP78 ERSR act -12%, PINK1 expr mod -1% and Vif-APOBEC3G blk -14%.
For O=c1[nH]c2ccccc2n1C1CCN(C(c2cccs2)c2nnnn2Cc2ccccc2)CC1 (configuration not stated) the results were GRP78 ERSR act 4%, FUS suppressor inconclusive, PINK1 expr mod -1%, Vif-APOBEC3G blk -9% and Abeta yeast res inactive.
For CN1/C(=C\C=C2C(=O)NC(=O)NC2=O)C(C)(C)c2ccccc21 the results were GRP78 ERSR act -4%, Vif-A3F inh 11µM*, FUS suppressor inactive, PINK1 expr mod 0%, Vif-APOBEC3G blk inconclusive and Abeta yeast res inactive.
`CC1=CC(=O)OC2CC3OC4C[C@@H](C)C5OC6CC7O[C@]8(C)C/C=C\C9OC%10CC%11OC(CC(C)C%12OCCO%12)CC(O)[C@]%11(C)OC%10CC9OC8C[C@]7(C)O[C@]6(C)CCC5OC4C[C@]3(C)OC12` (some centres not stated) gave GRP78 ERSR act -1%, Vif-A3F inh 3%, FUS suppressor 10µM*, PINK1 expr mod 2%, Vif-APOBEC3G blk -2% and Abeta yeast res inactive.
For O=C(O)CCC(=O)NCCC1=c2ccccc2=N/C1=C\c1c(O)n(Cc2ccc(F)cc2)c(=S)[nH]c1=O the results were GRP78 ERSR act -6%, Vif-A3F inh -17%, FUS suppressor 20µM*, PINK1 expr mod 1%, Vif-APOBEC3G blk -13% and Abeta yeast res inactive.
O=c1[nH]c2ccccc2n1C1CCN(C(c2ccccc2OC(F)(F)F)c2nnnn2Cc2ccccc2)CC1 (configuration not stated) was read as GRP78 ERSR act -5%, FUS suppressor 20µM*, PINK1 expr mod 0%, Vif-APOBEC3G blk -10% and Abeta yeast res inactive.
`CC(C)Oc1cccc(NC(=O)c2ccccc2C(F)(F)F)c1` gave GRP78 ERSR act -3%.
For C[C@H]1[C@@H]2Cc3ccc(O)cc3[C@]1(C)CCN2C the results were GRP78 ERSR act -3%.
O=C(O)c1ccc(-[n+]2c(-c3ccccc3)cc(-c3ccccc3)cc2-c2ccccc2)cc1 was read as GRP78 ERSR act 4%, Vif-A3F inh 0%, FUS suppressor inactive, PINK1 expr mod 0%, Vif-APOBEC3G blk 1% and Abeta yeast res inactive.
C/C=C(/C)C(=O)O[C@H]1C(C)=C2[C@H]([C@@H]1OC(=O)CCCCCCC)[C@@](C)(OC(C)=O)C[C@H](OC(=O)CCC)[C@@]1(O)[C@H]2OC(=O)[C@@]1(C)O was read as GRP78 ERSR act 0.016µM*!.
Screening Cc1ccccc1-[n+]1c(-c2ccccc2)cc(-c2ccccc2)cc1-c1ccccc1 returned GRP78 ERSR act -6%, Vif-A3F inh -2%, FUS suppressor inactive, PINK1 expr mod 10µM*, Vif-APOBEC3G blk -3% and Abeta yeast res inactive.
CN1CC[C@]23c4c5ccc(O)c4OC2C(O)CCC3[C@H]1C5 (some centres not stated) was read as GRP78 ERSR act -1%.
CCn1c(O)c(/C=N/NC(=O)c2ccncc2)c(=O)n(CC)c1=S was read as GRP78 ERSR act -4%, Vif-A3F inh 7.9µM*, FUS suppressor inactive, PINK1 expr mod 1%, Vif-APOBEC3G blk inconclusive and Abeta yeast res inactive.
Screening COCCNC(=O)c1c(NC(=O)c2ccc(Br)o2)n(Cc2ccccc2)c2nc3ccccc3nc12 returned GRP78 ERSR act -2%, Vif-A3F inh 11µM*, FUS suppressor inactive, PINK1 expr mod 16%, Vif-APOBEC3G blk inconclusive and Abeta yeast res inactive.
For COCCCn1c(=O)/c(=C/c2ccccc2OC(F)F)s/c1=C(\C#N)C(=O)NCCOC the results were GRP78 ERSR act -1%, Vif-A3F inh inconclusive, FUS suppressor inactive, PINK1 expr mod inconclusive, Vif-APOBEC3G blk -8% and Abeta yeast res inactive.
Screening Cc1ccc2c(Cl)cc(Cl)c(O)c2n1 returned GRP78 ERSR act 28µM*!, Vif-A3F inh inconclusive, FUS suppressor inactive, PINK1 expr mod 4%, Vif-APOBEC3G blk -22% and Abeta yeast res inactive.
For Cn1c(O)c(C2=NNC(c3ccc(Cl)cc3)C2)c(=O)n(C)c1=O (configuration not stated) the results were GRP78 ERSR act -5%, Vif-A3F inh 3%, FUS suppressor inactive, PINK1 expr mod 2%, Vif-APOBEC3G blk -6% and Abeta yeast res 14µM*.
`COc1cc(CC(C)N)cc2c1OCO2` (configuration not stated) gave GRP78 ERSR act 1%.
Screening C[C@H]1O[C@@H](O[C@H]2[C@@H](O)C[C@@H](O[C@H]3[C@@H](O)C[C@H](O[C@H]4CC[C@@]5(C)[C@H](CC[C@@H]6[C@@H]5CC[C@]5(C)[C@@H](C7=CC(=O)OC7)CC[C@]65O)C4)O[C@@H]3C)O[C@@H]2C)C[C@H](O)[C@@H]1O returned GRP78 ERSR act -8%, PINK1 expr mod -1% and Vif-APOBEC3G blk -8%.
Screening C#C[C@]1(OC(=O)CCCCCC)CC[C@H]2C3CCC4=CC(=O)CC[C@@H]4[C@H]3CC[C@@]21C (some centres not stated) returned GRP78 ERSR act -4%.
Brc1ccc(-[n+]2c(-c3ccccc3)cc(-c3ccccc3)cc2-c2ccccc2)cc1 was read as GRP78 ERSR act -6%, Vif-A3F inh -6%, FUS suppressor inactive, PINK1 expr mod 25µM*, Vif-APOBEC3G blk -16% and Abeta yeast res inactive.
For CCC1CC2CC3c4[nH]c5ccc(OC)cc5c4CCN(C2)C13 (configuration not stated) the results were GRP78 ERSR act -5%.
Screening Cc1ccccc1-n1c(/C=C/c2c(C)[nH]c3ccccc23)nc2ccccc2c1=O returned GRP78 ERSR act -3%, Vif-A3F inh -7%, FUS suppressor inactive, PINK1 expr mod 0%, Vif-APOBEC3G blk -15% and Abeta yeast res inactive.
CCC(C)N1C(=O)/C(=C\c2ccc(N3CCCCCC3)cc2)C(=O)NC1=S (configuration not stated) was read as GRP78 ERSR act -2%, Vif-A3F inh 22µM*, FUS suppressor inactive, PINK1 expr mod -1%, Vif-APOBEC3G blk -1% and Abeta yeast res inactive.
